# PD-1 reverse act = reversal of PD-1 mediated T-cell inhibition; AID 2316; activation, % (no concentration beside the values); 29,000 tested, under 10 active; primary human CD4 T cells, PD-L1 beads, CellTiter-Glo 96 h; call rule not given here;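 also: 0% = median vehicle wells and 100% = positive control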
# STK33 inh = blocks human STK33 kinase activity | Q9BYT3 | ADP-Glo luminescence, MBP substrate | inhibition, % at 12.5 µM | 0.44% of 27,000 active | AID 2322; in the data active = inhibition above about 20%; inconclusive = no clear call, values can overlap the other calls
# Target sequence (Q9BYT3 whole entry, looked up): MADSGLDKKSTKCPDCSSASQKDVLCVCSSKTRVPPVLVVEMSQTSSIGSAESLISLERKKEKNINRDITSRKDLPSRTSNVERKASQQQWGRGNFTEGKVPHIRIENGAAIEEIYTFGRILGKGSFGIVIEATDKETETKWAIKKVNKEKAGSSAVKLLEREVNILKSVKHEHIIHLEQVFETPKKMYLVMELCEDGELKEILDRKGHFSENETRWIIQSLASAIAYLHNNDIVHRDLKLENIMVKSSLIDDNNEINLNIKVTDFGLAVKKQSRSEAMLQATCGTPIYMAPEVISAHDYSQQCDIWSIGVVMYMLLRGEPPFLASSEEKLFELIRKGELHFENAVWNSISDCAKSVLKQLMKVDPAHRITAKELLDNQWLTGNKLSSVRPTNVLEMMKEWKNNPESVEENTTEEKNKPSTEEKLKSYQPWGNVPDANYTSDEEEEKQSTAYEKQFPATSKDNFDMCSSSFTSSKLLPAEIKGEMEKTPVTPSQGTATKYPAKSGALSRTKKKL
# NOMO-1 viab = STK33 inhibitor candidate reducing NOMO-1 cell viability; NOMO-1 AML viability, CellTiter-Glo luminescence, 72 h; inhibition, % (concentration not given with the values); 7.5% of 37,000 active; AID 2330; in the data active = inhibition above about 80%; inconclusive = no clear call, values can overlap the other calls
# Numbers without * were called inactive; ? = inconclusive; . = not tested or not shown. The sample as a whole holds a higher share of hits than the screen did.
SMILES,PD-1 reverse act,STK33 inh,NOMO-1 viab
Cc1ccc(N2C(=O)NC(=O)C(CCc3ccccn3)(Cc3cccs3)C2=O)cc1 (stereo unspecified),.,-0.9,15.7
COc1ccc2c(c1OC)C(=O)O[C@H]2[C@@H]1c2cc3c(cc2CCN1C)OCO3,.,1.1,24.8
C[C@@H]1C[C@@H]([C@H](O)CC2CC(=O)NC(=O)C2)C(=O)[C@@H](C)C1,.,-4.2,113.9*
COc1ccccc1OCCCn1cc(C(=O)C(C)(C)C)c2ccccc21,-1.9,1.4,37.3
CCC(=O)O[C@H]1CCC2C3CCC4=CC(=O)CC[C@]4(C)C3CC[C@@]21C (stereo partly specified),.,1.7,4.5
CC[C@@]1(O)C(=O)OCc2c1cc1n(c2=O)Cc2cc3c(O)cccc3nc2-1,.,2.1,119.3*
CCC(C)(O)C(=O)O[C@H]1C(=O)O[C@@H]2C[C@H]3C(C)=CC(=O)[C@@H](O)[C@]3(C)[C@H]3[C@@]4(O)OC[C@]32[C@@H]1[C@@H](C)[C@H]4O (stereo partly specified),-7.4,-3.2,124.1*
C/C=C1/CN2C3CC1C(CO)C2Cc1c3[nH]c2ccc(OC)cc12 (stereo unspecified),.,-5.4,.
C[C@]12CCC(=O)C=C1C=CC1C2CC[C@@]2(C)C1CC[C@@]2(O)CCC(=O)O (stereo partly specified),.,-3.7,16.9
C=C1[C@@]23C(=O)O[C@H](C)[C@]24O[C@@]2(C(=C)[C@]5(C=CC(=O)OC5(C)C)CC[C@]32C)[C@H](O)[C@@]1(C)OC4=O,-1.7,-5.1,8.6
C[C@]12CC[C@H](O)C[C@H]1CCC1C2CC[C@]2(C)[C@@H](C3=CC(=O)OC3)[C@@H](O)C[C@]12O (stereo partly specified),.,1.0,97.3*
N#CC(C#N)=Cc1cc(O)c(O)c(O)c1,0.2,4.3,45.4
COc1ccc(OC)c(NC(=S)NCCc2cnc[nH]2)c1,3.4,-2.2,38.0
CCn1cnc2c(Nc3cccc(Cl)c3)nc(N[C@@H]3CCCC[C@@H]3N)nc21,2.7,62.5*,99.7*
CCOC(=O)C1C2c3ccccc3C(c3ccccc32)C1C(=O)OCC (stereo unspecified),-0.3,.,35.3
CC1(C)C(C(=O)Nc2ccc(S(=O)(=O)c3ccc(NC(=O)C4C(C)(C)C4(C)C)cc3)cc2)C1(C)C,2.1,.,-2.2
C=CCN1CCc2cccc3c2[C@H]1Cc1ccc(O)c(O)c1-3,.,2.8,114.4*
Cc1ccc(S(=O)(=O)N2CCCCC2)cc1C(=O)Oc1cccc2cccnc12,1.2,.,116.2*
C=CCN1CC[C@]23c4c5ccc(O)c4O[C@H]2C(=O)CC[C@@]3(O)[C@H]1C5,5.0,-0.6,-3.4
O=C(c1ccco1)c1cn(CCCOc2ccccc2)c2ccccc12,-0.6,8.6,31.1
N#CC(C#N)=Cc1ccc(O)cc1,-1.7,7.2,86.7*
CC(=O)[C@H]1CC[C@H]2[C@@H]3CC[C@H]4C[C@H](O)CC[C@]4(C)[C@H]3CC[C@]12C,.,-12.3,39.6
COc1cc2c(cc1OC)[C@@]13CCN4CC5=CCOC6CC(=O)N2C1[C@H]6[C@H]5C[C@H]43 (stereo partly specified),.,-7.0,5.8
C=CC1CN2CCC3(C(=O)Nc4ccccc43)C2CC1/C(=C/OC)C(=O)OC (stereo unspecified),2.0,0.8,30.3
CCOC(=O)C1=C(N)Oc2c(c(=O)oc3ccccc23)C12C(=O)N(CC(=O)OC)c1ccccc12 (stereo unspecified),-0.2,.,5.9
SMILES,PD-1 reverse act,STK33 inh,NOMO-1 viab
CC(=O)OC1CCC2(C)C(=CCC3C4CCC(=O)C4(C)CCC32)C1 (stereo unspecified),-0.4,0.6,9.8
CC(C)[C@H]1C(=O)O[C@H](C(C)C)C(=O)N(C)[C@@H](C(C)C)C(=O)O[C@H](C(C)C)C(=O)N(C)[C@@H](C(C)C)C(=O)O[C@H](C(C)C)C(=O)N1C,-0.4,-2.6,118.9*
Cn1cnc(-n2oo2)c1C#N,4.0,-0.4,18.7
C[C@@H]1O[C@@H](O[C@@H]2C=C3CC[C@@H]4C(CC[C@]5(C)[C@@H](c6ccc(=O)oc6)CC[C@]45O)[C@@]3(C)CC2)[C@H](O)[C@H](O)[C@H]1O (stereo partly specified),-16.0,-3.4,107.7*
C[C@@H]1CC([C@H](O)CC2CC(=O)NC(=O)C2)C(=O)[C@@H](C)C1 (stereo partly specified),-7.6,-0.2,140.7*
CO[C@H]1[C@H](O)[C@H](O[C@H]2CC[C@]3(C)C4CC[C@]5(C)C(C6=CC(=O)OC6)CC[C@]5(O)C4CC[C@@H]3C2)O[C@@H](C)[C@@H]1O (stereo partly specified),.,-3.4,110.4*
COc1ccc(CCNCc2cccnc2)cc1OC,.,-1.7,19.5
C=CC1C[N+]2([O-])CCC1CC2C(O)c1ccnc2ccccc12 (stereo unspecified),.,0.0,.
C[C@@H]1O[C@@H](O[C@@H]2C=C3CCC4C(CC[C@]5(C)[C@@H](c6ccc(=O)oc6)CC[C@]45O)[C@@]3(C)CC2)[C@H](O)[C@H](O)[C@H]1O (stereo partly specified),.,-1.4,119.7*
CC12CCC3C(CC=C4CC(O)CCC43CO)C1CCC2OC(=O)c1ccccc1 (stereo unspecified),-0.4,.,65.5
COc1cc(CNCCc2c[nH]c3ccccc23)c([N+](=O)[O-])cc1OC,.,-2.1,5.5
CC(C)(C)NC[C@H](O)COc1cccc2[nH]c(C#N)cc12,8.8,-0.5,1.4
NCC(=O)Nc1ccc(Br)cc1C(=O)c1ccccc1,.,2.7,4.0
O=c1c2ccccc2nc(CSc2ncnc3ccccc23)n1-c1ccccc1F,-8.6,6.1,?
COC1CC(OC2CCC3(C)C(CCC4C3CCC3(C)C(C5=CC(=O)OC5)C(OC(C)=O)CC43O)C2)OC(C)C1OC1OC(COC2OC(CO)C(O)C(O)C2O)C(O)C(O)C1O (stereo unspecified),-7.4,-0.4,109.6*
C[C@@H]1CCOC(=O)C=CC=CC(=O)O[C@@H]2C[C@H]3O[C@@H]4C=C(CO)CC[C@]4(COC(=O)[C@H]1O)[C@]2(C)[C@]31CO1,0.1,-2.9,-1.5
CCCCn1c(=O)c(C(=O)NCc2ccccn2)c(O)c2ccccc21,.,5.0,66.3
COc1cc2c(c(OC)c1OC)-c1cc3c(cc1[C@H](OC(C)=O)[C@H]1COC(=O)[C@@H]1C2)OCO3,-9.3,-3.4,106.5*
COc1ccc2c(c1)[C@]13CCCC[C@H]1[C@H](C2)N(C)CC3,.,-0.1,31.9
COc1ccc2c3c1O[C@H]1[C@@H](O)C=C[C@H]4C(C2)N(C)CCC341 (stereo partly specified),.,3.9,.
CCOC(=O)c1c(C)n(Cc2ccccc2)c2ccc(OCC(O)CNC(C)(C)C)cc12 (stereo unspecified),-6.7,.,116.8*
COc1ccc2c3c4n(c2c1)[C@@H](C=C(C)C)OOC(C)(C)C[C@@H]4N1C(=O)[C@@H]2CCCN2C(=O)[C@]1(O)[C@H]3OCC=C(C)C,-1.4,-6.2,55.6
CN1Cc2c(ccc3c2OCO3)C2C(O)Cc3cc4c(cc3C21)OCO4 (stereo unspecified),.,-0.2,104.5*
COc1ccc(CC2C(=O)OCC2Cc2ccc3c(c2)OCO3)cc1OC (stereo unspecified),1.7,-2.2,8.5
